Here are results for 9 molecules from PubChem BioAssay (NCI).

Assay [1] can be described thus: NCI Yeast Anticancer Drug Screen. Data for the rad50 strain (AID 155).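 Further: 0% = growth of vehicle-only cultures of the same strain.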 To be noted: S. cerevisiae rad50 strain growth inhibition, hits give high values. The method in brief:
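A DNA repair-deficient yeast mutant serves as the test organism; compound-induced growth inhibition is calculated against vehicle-treated cells.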

Assay [2] in a line: NCI Yeast Anticancer Drug Screen. Data for the mec2-1 strain (AID 157). To be noted: S. cerevisiae mec2-1 strain, hits give high values. The gist of the method: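 Yeast mec2-1 mutant treated with compound. Readout: growth inhibition vs vehicle controls.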
Assay [3] is described as follows: NCI Yeast Anticancer Drug Screen. Data for the sgs1 mgt1 strain (AID 161).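 Further: 0% = growth of cultures given vehicle only.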 The settings on record: S. cerevisiae sgs1 mgt1 strain, hits give high values. The method in brief:
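Inhibition of yeast growth, normalised to vehicle-treated controls, is reported for a strain bearing genetic alterations in DNA damage repair.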

Assay [4] can be described thus: NCI Yeast Anticancer Drug Screen. Data for the cln2 rad14 strain (AID 165).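 Further: 0% = growth equal to vehicle treated cultures.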 The settings on record: S. cerevisiae cln2 rad14 strain, hits give high values. The method in brief:
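cln2 rad14 yeast strain; compound exposure; growth inhibition read vs vehicle controls.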

Assay [5] is described as follows: NCI Yeast Anticancer Drug Screen. Data for the bub3 strain (AID 167). To be noted: S. cerevisiae bub3 mutant strain, hits give high values. The gist of the method:
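Inhibition values come from growth of compound-treated mutant yeast normalised to vehicle-treated controls.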

Assay [6] is described as follows: NCI Yeast Anticancer Drug Screen. Data for the mlh1 rad18 strain (AID 175). The settings on record: S. cerevisiae mlh1 rad18 strain growth inhibition, hits give high values. The gist of the method:
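Yeast w/ defined DNA-repair lesions; compound exposure; growth vs vehicle controls → % inhibition.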

The mark [7] stands for this setting: at 5.0 µM (retest, dose inferred, filed as 0.5).
Where [8] appears, read: at 50.0 µM (retest, dose inferred, filed as 5.0).

About 79,000 compounds went through this panel and 15% of them were active in at least one assay; those are over-represented in the sample as a whole. A number with no mark means an inactive call. Active and inactive are the calls of the source. No stated cut-off is given here; in the data, active means growth inhibition above about 70%; inactive means the rest.

In the case of `CCC(CC)N(CCNc1cc(OC)cc2cccnc12)CC(C)C`, the growth inhibition is 7% in assay [1] (setting [7]); 7% in assay [1] (setting [8]); 60.8% in assay [1] (at 50.0 µM); 1% in assay [2] (setting [7]); 0% in assay [2] (setting [8]); 26% in assay [2] (at 50.0 µM). The growth inhibition in assay [3] (setting [7]) was 4%; in assay [3] (setting [8]), 12%; in assay [3] (at 50.0 µM) it was 53.6%; in assay [4] (setting [7]), 9%; in assay [4] (setting [8]), -6%; in assay [4] (at 50.0 µM), 49.5%. In addition, the growth inhibition was 4% in assay [5] (setting [7]); 11% in assay [5] (setting [8]); 57% in assay [5] (at 50.0 µM); 4% in assay [6] (setting [7]); 10% in assay [6] (setting [8]); 67.8% in assay [6] (at 50.0 µM).
For the molecule `C(=N\N=C\c1ccc2c(c1)OCO2)/c1ccc2c(c1)OCO2`, the growth inhibition in assay [1] (setting [7]) was 2%; in assay [1] (setting [8]), 4%; in assay [1] (at 50.0 µM), 3.1%; in assay [2] (setting [7]), 3%; in assay [2] (setting [8]) it was 2%; in assay [2] (at 50.0 µM) it was -4.3%. The growth inhibition in assay [3] (setting [7]) is 0%; in assay [3] (setting [8]) it was 6%; in assay [3] (at 50.0 µM), -3.7%; in assay [4] (setting [7]), -32%; in assay [4] (setting [8]), -6%; in assay [4] (at 50.0 µM) it was 75.9% (active). In addition, the growth inhibition in assay [5] (setting [7]) was 3%; in assay [5] (setting [8]) it was 1%; in assay [5] (at 50.0 µM) it was 3.9%; in assay [6] (setting [7]) it was 10%; in assay [6] (setting [8]), 21%; in assay [6] (at 50.0 µM) it was 6.45%.
With `CN(/N=C/c1ccc([N+](=O)[O-])o1)C(N)=O`, the growth inhibition is 10% in assay [1] (setting [7]); 44% in assay [1] (setting [8]); 80% (active) in assay [1] (at 50.0 µM); 4% in assay [2] (setting [7]); 18% in assay [2] (setting [8]); 49.5% in assay [2] (at 50.0 µM). For the same molecule, the growth inhibition is 10% in assay [3] (setting [7]); 57% in assay [3] (setting [8]); 87.3% (active) in assay [3] (at 50.0 µM); 3% in assay [4] (setting [7]); 17% in assay [4] (setting [8]); 49.5% in assay [4] (at 50.0 µM). In addition, the growth inhibition in assay [5] (setting [7]) is 6%; in assay [5] (setting [8]), 28%; in assay [5] (at 50.0 µM) it was 46.3%; in assay [6] (setting [7]) it was 22%; in assay [6] (setting [8]), 58%; in assay [6] (at 50.0 µM), 89.4% (active).
`CC(C)(C)c1cc(C(c2cc3c(cc2O)OCO3)N2CCOCC2)cc(C(C)(C)C)c1O` (configuration not stated): the growth inhibition was 87% (active) in assay [1] (setting [7]); 95% (active) in assay [1] (setting [8]); 69.9% in assay [1] (at 50.0 µM); 59% in assay [2] (setting [7]); 97% (active) in assay [2] (setting [8]); 64.6% in assay [2] (at 50.0 µM). The growth inhibition in assay [3] (setting [7]) is 99% (active); in assay [3] (setting [8]), 95% (active); in assay [3] (at 50.0 µM), 72.2% (active); in assay [4] (setting [7]), 52%; in assay [4] (setting [8]), 96% (active); in assay [4] (at 50.0 µM) it was 57.7%. Also, the growth inhibition in assay [5] (setting [7]) is 68%; in assay [5] (setting [8]), 96% (active); in assay [5] (at 50.0 µM), 63%; in assay [6] (setting [7]), 69%; in assay [6] (setting [8]), 97% (active); in assay [6] (at 50.0 µM), 7.8%.
Regarding `COc1ccc(C(=O)C2=C(C)Nc3ccc(Br)cc3S2)cc1`, the growth inhibition in assay [1] (setting [7]) is -2%; in assay [1] (setting [8]), 27%; in assay [1] (at 50.0 µM) it was 4.55%; in assay [2] (setting [7]), -2%; in assay [2] (setting [8]), 20%; in assay [2] (at 50.0 µM) it was 14.1%. The growth inhibition in assay [3] (setting [7]) was -12%; in assay [3] (setting [8]), 44%; in assay [3] (at 50.0 µM), -4.7%; in assay [4] (setting [7]), -8%; in assay [4] (setting [8]) it was 16%; in assay [4] (at 50.0 µM), -3.4%. For the same molecule, the growth inhibition in assay [5] (setting [7]) is -9%; in assay [5] (setting [8]), 38%; in assay [5] (at 50.0 µM) it was -0.3%; in assay [6] (setting [7]), -7%; in assay [6] (setting [8]) it was 23%; in assay [6] (at 50.0 µM), 12.4%.
`O=C(CN1CCCC1)Nc1nc(-c2ccc(Cl)cc2)cs1`: the growth inhibition in assay [1] (setting [7]) is 55%; in assay [1] (setting [8]), 69%; in assay [1] (at 50.0 µM), 50.5%; in assay [2] (setting [7]) it was 37%; in assay [2] (setting [8]) it was 53%; in assay [2] (at 50.0 µM), 35.7%. Besides, the growth inhibition in assay [3] (setting [7]) was 54%; in assay [3] (setting [8]), 87% (active); in assay [3] (at 50.0 µM), 67.5%; in assay [4] (setting [7]) it was 39%; in assay [4] (setting [8]), 57%; in assay [4] (at 50.0 µM), 48.3%. Further, the growth inhibition in assay [5] (setting [7]) was 45%; in assay [5] (setting [8]), 88% (active); in assay [5] (at 50.0 µM), 67.6%; in assay [6] (setting [7]) it was 65%; in assay [6] (setting [8]), 82% (active); in assay [6] (at 50.0 µM), 64.2%.
Turning to `c1ccc2c(c1)Cc1cc3ccccc3nc1-2`, the growth inhibition was 13% in assay [1] (setting [7]); 97% (active) in assay [1] (setting [8]); 96.5% (active) in assay [1] (at 50.0 µM); 18% in assay [2] (setting [7]); 97% (active) in assay [2] (setting [8]); 86.5% (active) in assay [2] (at 50.0 µM). Also, the growth inhibition is 13% in assay [3] (setting [7]); 98% (active) in assay [3] (setting [8]); 87.1% (active) in assay [3] (at 50.0 µM); -9% in assay [4] (setting [7]); 90% (active) in assay [4] (setting [8]); 92% (active) in assay [4] (at 50.0 µM). Besides, the growth inhibition in assay [5] (setting [7]) is 10%; in assay [5] (setting [8]), 94% (active); in assay [5] (at 50.0 µM), 89.7% (active); in assay [6] (setting [7]), 28%; in assay [6] (setting [8]) it was 99% (active); in assay [6] (at 50.0 µM), 97.2% (active).
Consider `O=c1[nH]cnc2c1ncn2CCc1ccccc1`, for which the growth inhibition was 0% in assay [1] (setting [7]); -6% in assay [1] (setting [8]); -11.6% in assay [1] (at 50.0 µM); -6% in assay [2] (setting [7]); -2% in assay [2] (setting [8]); -1.55% in assay [2] (at 50.0 µM). Besides, the growth inhibition in assay [3] (setting [7]) is -3%; in assay [3] (setting [8]) it was -5%; in assay [3] (at 50.0 µM) it was -4.45%; in assay [4] (setting [7]) it was -4%; in assay [4] (setting [8]) it was 3%; in assay [4] (at 50.0 µM), 49.1%. Moreover, the growth inhibition was 0% in assay [5] (setting [7]); 4% in assay [5] (setting [8]); 4.85% in assay [5] (at 50.0 µM); 4% in assay [6] (setting [7]); -10% in assay [6] (setting [8]); -19.8% in assay [6] (at 50.0 µM).
With `Cc1ccccc1NC(=O)CSC(N)=O`, the growth inhibition was 2% in assay [1] (setting [7]); 26% in assay [1] (setting [8]); 82.1% (active) in assay [1] (at 50.0 µM); -1% in assay [2] (setting [7]); 34% in assay [2] (setting [8]); 60.4% in assay [2] (at 50.0 µM). Also, the growth inhibition is 1% in assay [3] (setting [7]); 36% in assay [3] (setting [8]); 91.8% (active) in assay [3] (at 50.0 µM); 5% in assay [4] (setting [7]); 6% in assay [4] (setting [8]); 55% in assay [4] (at 50.0 µM). Besides, the growth inhibition is 1% in assay [5] (setting [7]); 66% in assay [5] (setting [8]); 87.3% (active) in assay [5] (at 50.0 µM); 0% in assay [6] (setting [7]); 29% in assay [6] (setting [8]); 83% (active) in assay [6] (at 50.0 µM).
